HT1080-NT tox: kills 2HG-producing HT-1080-NT fibrosarcoma cells; 360,000 tested, 1.6% active; HT-1080-NT fibrosarcoma viability, CellTiter-Glo ATP luminescence, 48 h; AID 686970; Potency, µM (doses to about 46.1 µM), inactives show at the highest dose activity, negative = less viability, usual class: cytotoxic;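 further: NT is the 2HG producing partner of a matched IDH1 knockdown line; 0% = DMSO-treated cells and -100% = media-only wells without cells; nearly all actives have a fitted effect of over 55% in size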
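HT-1080-NT fibrosarcoma cells (2HG-overproducing), 750 cells/well in RPMI with 5% FBS, dosed after 2 h and incubated 48 h at 37C. CellTiter-Glo luminescence normalized to DMSO and no-cell wells; concentration-response curves fitted and classed.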
KB-3-1 cytotox: kills parental KB-3-1 adenocarcinoma cells | AID 1347075 | KB-3-1 viability, CellTiter-Glo ATP luminescence, 72 h | 400,000 tested, 1.4% active | Potency, µM (doses to about 46.1 µM), actives largely listed as cytotoxic; further: nearly all actives have a fitted effect of over 60% in size
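Multi-concentration cytotoxicity screen in KB-3-1 cells grown in DMEM lacking phenol red with 10% FBS. After 72 h at 37 °C with compound, ATP-dependent luminescence was recorded.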
TDP1 cell CPT: growth inhibition of DT40 Tdp1-/-;hTDP1 cells with camptothecin (screen for TDP1 inhibitors). 420,000 tested, 12% active. Potency, µM (top dose mostly 46.2 µM), without a hit: at the highest dose activity change, negative = growth inhibition, actives largely listed as inhibitors. chicken DT40 Tdp1-/-;hTDP1 cells + 20 nM CPT, ATP luminescence, 48 h. AID 686979; further: nearly all actives have a fitted effect of over 55% in size
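Chicken DT40 Tdp1-/- cells complemented with human TDP1, 400 cells/well, exposed to compounds plus 20 nM camptothecin for at least 48 h at 37 C; viability read as ATP content by CellTiter-Glo luminescence.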
TDP1 cell noCPT: qHTS for Inhibitors of human tyrosyl-DNA phosphodiesterase 1 (TDP1): qHTS in cells in absence of CPT; DT40 Tdp1-/- hTDP1 cells, no CPT, ATP luminescence, 48 h; 420,000 tested, 15% active; Potency, µM (doses to about 46.2 µM), inactives show at the highest dose activity change, negative = growth inhibition, most hits filed as inhibitors; further: nearly all actives have a fitted effect of over 55% in size
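Stably hTDP1-transfected Tdp1-null chicken DT40 cells were treated with library compounds minus camptothecin and grown for at least 48 hr at 37 °C, after which cellular ATP was quantified by luminescence.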
HT1080 IDH1KD tx: HT-1080 IDH1 knockdown cell toxicity (counter line). HT-1080 IDH1 knockdown viability, ATP luminescence, 48 h. Potency, µM (series often up to 46.1 µM), inactives show top-dose activity, negative = toxicity, actives largely listed as cytotoxic. 360,000 tested, 2% active. AID 686971;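 further: 0% = DMSO wells and -100% = cell-free medium wells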
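HT-1080-IDH1KD cells (IDH1 knocked down), 750/well in RPMI with 5% FBS, treated with compound 48 h at 37 degrees C. Viability by CellTiter-Glo luminescence, normalised to DMSO and no-cell wells; concentration-response curves classed.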
KB-V1 MDR tox: KB-V1 MDR subline cytotoxicity. KB-V1 MDR cells viability, CellTiter-Glo, 72 h. Potency, µM (series often up to 46.1 µM), actives largely listed as cytotoxic. 400,000 tested, 3.4% active; further: nearly all actives have a fitted effect of over 60% in size
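Cytotoxicity toward P-gp-expressing KB-V1 cells was determined as loss of CellTiter-Glo luminescence after 72 h at 37 degrees C. Compounds were tested in quantitative HTS format across a concentration range, with curves fitted to normalized data.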
* = called active by the depositor; i = inactive; ? = inconclusive; nt = no result shown; [ ] = remark or other dose. Most compounds without a hit are left out; they make up all but 19% or so of the library. The call rests on the fitted dose curve; in most records, active means well fitted curve in the direction sought with a large enough effect; inconclusive means small, poorly fitted or top-dose-only effect, or another doubt; inactive means no such curve, though single readings can be large; an effect the other way counts as inactive or inconclusive. Unless noted, on the % scale 0 is the no-effect control and ±100 the full control effect; potency means the concentration at half of the fitted maximal effect.

SMILES | HT1080-NT tox | KB-3-1 cytotox | TDP1 cell CPT | TDP1 cell noCPT | HT1080 IDH1KD tx | KB-V1 MDR tox
COc1ccccc1NC(=O)c1c(-c2ccc(C)cc2)nnc2ccccc12 | nt | i | 18µM* | ? | nt | i
CCC(=O)N1CCc2cc(Br)cc(S(=O)(=O)CCC(=O)N3CCN(c4cccc(C)c4)C(C)C3)c21 (configuration not stated) | nt | i | ? | ? | nt | i
Cc1ccc(NC(NC(=O)c2cccs2)C(Cl)(Cl)Cl)cc1C (configuration not stated) | -23% | i | ? | 18µM* | ? | ?
COc1ccc(CN(C)CC(=O)Nc2ccccc2-c2ccccc2)c(OC)c1 | -13% | ? | ? | 18µM* | ? | ?
OCCc1ccc(NCCc2cccs2)cc1 | ? | i | -4% | -11% | 6% | i
CCOc1ccc(N2CC(C(=O)N3CCN(C(=O)c4ccco4)CC3)CC2=O)cc1 (configuration not stated) | 1% | i | -11% | -10% | 17% | i
COc1ccc(CCNC(=O)c2c(C)nn(-c3ccc(F)cc3)c2-n2cccc2)c(OC)c1OC | nt | ? | nt | nt | nt | 12µM*
CCC(=O)N1CCC2(CC1)Oc1ccc(Cl)cc1C(=O)C21CC(c2ccc(Cl)cc2)=NO1 (configuration not stated) | -4% | i | ? | 13µM* | -3% | i
COCCCn1c(SCc2nnc(-c3ccccc3)o2)nc2sc3c(c2c1=O)CCC3 | 5% | i | ? | ? | 12% | ?
CC(C)c1ccc(NC(=O)CN(C)S(=O)(=O)c2ccc3c(c2)n(C)c(=O)c(=O)n3C)cc1 | nt | i | -30% | ? | nt | i
COc1ccc(C)cc1NC(=O)c1cccc(C(=O)Nc2cc(C)ccc2OC)c1 | 5% | i | 15µM* | 10µM* | 7% | i
O=C(Nc1sc2c(c1CN1CCOCC1)CCC2)c1ccc(F)cc1 | 8% | i | ? | ? | 8% | 2.1µM*
Cc1cnc(CNc2ncnc3ccc(-c4ccccc4C)cc23)cn1 | nt | nt | 16µM* | ? | nt | nt
CCN(CC)S(=O)(=O)c1cc(C(=O)Nc2ccncc2)ccc1Cl | 0% | 21µM* | 23µM* | 16µM* | -22% | 16µM*
COCCNC(=O)C1(C)CCCN(C(=O)c2ccc(N(C)C)cc2)C1 (configuration not stated) | -1% | i | -10% | 4% | 0% | i
CSCCC(NS(=O)(=O)c1ccc2c(c1)oc(=O)n2C)C(=O)N1CCN(c2cc(C)ccc2C)CC1 (configuration not stated) | nt | nt | ? | 23µM* | nt | nt
O=S1(=O)C=C(SCc2ccccc2)Nc2ccccc21 | -10% | ? | -24% | ? | -5% | 18µM*
CCCCNc1c(C(=O)OCC)c(C)nc2c1cnn2CC | -10% | i | 13µM* | 21µM* | -20% | ?
CCOC(=O)/C(C#N)=C1/SC(CC)C(=O)N1c1ccc(Br)cc1 (configuration not stated) | -2% | i | -6% | -19% | 14% | 8.2µM*
Cc1ccnc2nc(NC(=O)c3ccccc3Cl)nn12 | nt | nt | 0% | 2% | nt | nt
O=C(NN=Cc1cccc([N+](=O)[O-])c1)c1cc(-c2cccnc2)nc2ccccc12 | 0% | i | ? | ? | -1% | i
Cc1ccc2nc(-c3ccc(SCC(=O)N4CCc5ccccc54)nc3)[nH]c2c1 | 3% | ? | ? | 13µM* | 0% | 4.1µM*
Cc1csc(NC(=O)CSC2=NS(=O)(=O)c3cc(F)ccc3N2)n1 | -2% | i | -1% | -10% | 1% | i
Cc1ccc(NC(=O)COC(=O)c2ccco2)cc1S(=O)(=O)N1CCCCC1 | 12% | i | -13% | -25% | 8% | i
CCOC(=O)c1ccccc1NC(=O)N1CCN(Cc2cc(=O)n3nc(-c4ccccc4)sc3n2)CC1 | nt | i | -2% | -5% | nt | ?
SMILES | HT1080-NT tox | KB-3-1 cytotox | TDP1 cell CPT | TDP1 cell noCPT | HT1080 IDH1KD tx | KB-V1 MDR tox
CCOc1ccccc1C(=O)Nc1ccc2nc3n(c(=O)c2c1)CCCCC3 | 8% | i | ? | 2.6µM* | ? | i
CCOc1ccc(CCN2CN(C3CCCCC3)CNC2=S)cc1OCC | 3% | i | ? | 18µM* | -1% | i
CC(C)(C)NC(=O)C1C(c2ccc(C(F)(F)F)cc2)=Nc2ccccc2N1C(=O)c1cccc(C(F)(F)F)c1 (configuration not stated) | 0% | ? | ? | ? | -3% | ?
CCOc1nc2cccc(C(=O)OC(C)OC(=O)OC3CCCCC3)c2n1Cc1ccc(-c2ccccc2-c2nn[nH]n2)cc1 (configuration not stated) | nt | nt | ? | 23µM* | nt | nt
CCCN(CC(=O)Nc1ccc(Cl)cc1Cl)C(=O)/C=C/c1ccco1 | ? | ? | ? | 16µM* | ? | ?
CC1CCCCc2nc3c(c(=O)n21)CCCC3 (configuration not stated) | 18% | i | -5% | -2% | 11% | i
NC(=O)CC(NC(=O)c1cccc(Br)c1)c1ccc(N2CCC(N3CCCCC3)CC2)c([N+](=O)[O-])c1 (configuration not stated) | 1% | i | -6% | -2% | 13% | ?
CN(C)C(=O)CN1CCN(C(=O)CCl)CC1 | -27% | ? | ? | 16µM* | -1% | i
O=C(Cc1ccccc1)Nc1ccc(NC(=O)c2cccs2)c(Cl)c1 | 13% | i | -4% | ? | 13% | 21µM*
COc1ccc2[nH]c(=O)c(CN(Cc3ccco3)C(c3nnnn3Cc3ccccc3)C(C)C)cc2c1 (configuration not stated) | -22% | ? | 18µM* | 21µM* | -28% | ?
OCCC1CN(Cc2nc(-c3ccc(F)cc3)cs2)CCN1CCc1ccccc1 (configuration not stated) | -8% | i | ? | ? | -16% | i
COc1ccc(CC(=O)N/N=C/c2cc(Br)cs2)cc1OC | -1% | i | -24% | ? | 3% | ?
Cc1nc2c(c(C)nn2C(C)(C)C)c(C)c1CCC(=O)Nc1ccc(Br)cc1Br | nt | i | ? | 26µM* | nt | i

Screening results: PubChem BioAssay, National Center for Advancing Translational Sciences (NCATS)
